# Measurements from the supplement of paper PMC10981050.
# Counter-ions that a name gives are not always drawn.
# Tested on: MOLM14
# Experiment: cell viability relative to vehicle control; higher = less cytotoxic
# Settings: 10 µM; SRSF2 genotype: SRSF2 wt/wt
# How it was run: (§1)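 Each screen used CRISPR-edited mutant and wild-type clones from four leukaemia lines. Compounds were acoustically dispensed at a single 10 µM dose, and CellTiter-Glo luminescence was read after 48 h with the supernatant first removed. Viability was analysed in Genedata Screener and given as percent of the on-plate vehicle control.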
row,Compound,cell viability [%]
1,COC(=O)N[C@H](C(=O)N1CCC[C@H]1c1ncc(-c2ccc(-c3ccc(-c4cnc([C@@H]5CCCN5C(=O)[C@@H](NC(=O)OC)C(C)C)[nH]4)cc3)cc2)[nH]1)C(C)C [Daclatasvir Digydrochloride],77.9
2,O=C(/C=C\n1cnc(-c2cc(C(F)(F)F)cc(C(F)(F)F)c2)n1)NNc1cnccn1 [Selinexor (KPT-330)],1.26
3,C[C@@H]1O[C@@H](OC[C@H]2O[C@@H](Oc3c(-c4ccc(OCCO)c(OCCO)c4)oc4cc(OCCO)cc(O)c4c3=O)[C@H](O)[C@@H](O)[C@@H]2O)[C@H](O)[C@H](O)[C@H]1O [Troxerutin],91.9
4,O=C1c2c(O)cc(O)cc2OC(c2ccc(O)c(O)c2)C1O (configuration not stated) [Taxifolin (Dihydroquercetin)],101
5,COc1cc2oc(-c3ccc(O)cc3)cc(=O)c2c(O)c1[C@@H]1O[C@H](CO)[C@@H](O)[C@H](O)[C@H]1O[C@@H]1O[C@H](CO)[C@@H](O)[C@H](O)[C@H]1O [Spinosin],104
6,O=C(CCNC(=O)c1ccc(OC(F)(F)F)cc1)N[C@@H]1CCCc2ccccc21,94.6
7,O=C1Nc2ccc(I)cc2C1=Cc1cc(Br)c(O)c(Br)c1,93.8
8,NC(=O)/C(=C/n1cnc(-c2cc(C(F)(F)F)cc(C(F)(F)F)c2)n1)c1cncnc1,0.57

# Tested on: OCI-AML2
# Experiment: as above
# Settings: 10 µM; SRSF2 genotype: P95H/wt
# How it was run: as §1
row,Compound,cell viability [%]
1,CCC[C@H](Nc1nc(-c2ccc(NC(=O)NCC)c(OC)c2)ncc1C)c1cccnc1,0.85
2,O=C(O)CCc1ccc(NCc2cccc(Oc3ccccc3)c2)cc1,91
3,NC(=O)N/N=C/c1ccc([N+](=O)[O-])o1 [Nitrofurazone (Nitrofural)],102
4,Cc1cnc(C(=O)O)c[n+]1[O-] [Acipimox],105
5,CS(=O)(=O)c1ccc(-c2cnc(N)c(C(=O)Nc3ccccc3)n2)cc1,98.9
6,COCCOc1nc(-c2ccc(Cl)c(Cl)c2)n(-c2ccc(NC(=O)CCl)cc2)n1 [MI-2 (MALT1 inhibitor)],0.42
7,O=C(O)C(S)=Cc1c[nH]c2ccc(F)cc12,106
8,C[C@]1(O)C[C@@H](c2nc(-c3ccc4ccc(-c5ccccc5)nc4c3)c3c(N)nccn32)C1 [OSI-906 (Linsitinib)],29.6
9,O=C(O)/C=C/c1ccc(O)cc1 [p-Coumaric Acid],109
10,c1ccc(-c2ccc(C(c3ccccc3)n3ccnc3)cc2)cc1 (configuration not stated) [Bifonazole],83.9
11,Cc1cc(C)c(/C=C2\C(=O)Nc3ccccc32)[nH]1 [Semaxanib (SU5416)],28.1
12,NC[C@@](O)(c1ccc(Cl)cc1)c1ccc(-c2cn[nH]c2)cc1,13.8
13,COc1cc(/C=C/C(=O)CC(=O)/C=C/c2ccc(O)c(OC)c2)ccc1O [Curcumin],60.6
14,Oc1ccc(-c2nc(-c3ccc(F)cc3)c(-c3ccncc3)[nH]2)cc1,99.7
15,CCN(CC)CCOC(=O)C(c1ccccc1)c1ccccc1 [Adiphenine HCl],92.4
16,C=C1[C@H](O)C[C@H]2[C@@H](/C=C(\C)C(=O)[C@@]3(O)C[C@H](C)[C@H](O)[C@@H]3[C@H]1O)C2(C)C,93.9
17,COc1cccc(C=NCCN=Cc2cccc(OC)c2[O-])c1[O-].[Cl-].[Mn+3],89.2
18,c1ccc(CNc2nc(NCc3ccccc3)c3ccccc3n2)cc1,0.21
19,CCCC1O[C@@H]2C[C@H]3[C@@H]4CCC5=CC(=O)C=C[C@]5(C)[C@H]4[C@@H](O)C[C@]3(C)[C@]2(C(=O)CO)O1 (some centres not stated) [Budesonide],70.5
20,"Cc1[nH]c(/C=C2\C(=O)Nc3ccccc32)c(C)c1CCC(=O)O [Orantinib (TSU-68, SU6668)]",75.2
21,CC(=O)Oc1cccc2ccccc12 [1-Naphthyl acetate],93.3
22,CN1CCN(CCOc2cc(OC3CCOCC3)c3c(Nc4c(Cl)ccc5c4OCO5)ncnc3c2)CC1 [Saracatinib (AZD0530)],73.4
23,CC[C@H]1OC(=O)[C@@](C)(F)C(=O)[C@H](C)[C@@H](O[C@@H]2O[C@H](C)C[C@H](N(C)C)[C@H]2O)[C@](C)(OC)C[C@@H](C)C(=O)[C@H](C)[C@H]2N(CCCCn3cc(-c4cccc(N)c4)nn3)C(=O)O[C@]12C [Solithromycin],94.1
24,C[C@@H]1O[C@@H](O[C@H]2[C@H](Oc3cc(O)c(C(=O)CCc4ccc(O)cc4)c(O)c3)O[C@H](CO)[C@@H](O)[C@@H]2O)[C@H](O)[C@H](O)[C@H]1O [Naringin Dihydrochalcone (Naringin DC)],96.8
